# Data reported in paper PMC7862700, “An all-to-all approach to the identification of sequence-specific readers for epigenetic DNA modifications on cytosine”.
# Key:
# Assay in all cases: DAPPL (digital affinity profiling via proximity ligation, sequencing); 10 mM Tris-HCl pH 7.5, 50 mM NaCl, 1 mM DTT, 4% glycerol, room temperature, 30 min; GST-TFs on glutathione beads, 16-mer random dsDNA library, 0.1% formaldehyde crosslink after washing; high values mean tight binding
# FEV = biological target: T1, FEV (Homo sapiens, UniProt Q99581 1-238); details: protein: recombinant; tags: N-terminal GST; dsDNA, one strand shown
# T1 sequence: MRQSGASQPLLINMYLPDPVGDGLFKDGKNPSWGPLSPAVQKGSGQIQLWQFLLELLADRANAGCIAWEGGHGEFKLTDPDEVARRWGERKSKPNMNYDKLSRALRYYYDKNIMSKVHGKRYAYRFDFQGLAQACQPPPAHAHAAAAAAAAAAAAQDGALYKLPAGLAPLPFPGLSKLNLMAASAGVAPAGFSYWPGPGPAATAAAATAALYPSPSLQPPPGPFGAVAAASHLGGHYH
# In short: (§1)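 Binding signal is given per hexamer as its read frequency for a factor divided by its frequency in the tag-only sample. GST-fused human transcription factors were expressed in yeast, captured on glutathione beads, barcoded with DNA and pooled with that sample, then incubated with 200 nmole of a 16-mer random double-stranded DNA library in Tris/NaCl/DTT/glycerol buffer for 30 min at room temperature. The pools were then washed, crosslinked, proximity-ligated, amplified by PCR and sequenced on an Illumina NextSeq500.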
# ETV5 = ETV5 (Homo sapiens, UniProt P41161 1-510); details: protein: recombinant; tags: N-terminal GST; dsDNA, one strand shown
# In short: as §1
# HSF1 = HSF1 (Homo sapiens, UniProt Q00613 1-529); details: protein: recombinant; tags: N-terminal GST; chain copies: 3; dsDNA, one strand shown
# In short: as §1
# SPIC = biological target: T2, SPIC (Homo sapiens, UniProt Q8N5J4 1-248); details: protein: recombinant; tags: N-terminal GST; dsDNA, one strand shown
# T2 sequence: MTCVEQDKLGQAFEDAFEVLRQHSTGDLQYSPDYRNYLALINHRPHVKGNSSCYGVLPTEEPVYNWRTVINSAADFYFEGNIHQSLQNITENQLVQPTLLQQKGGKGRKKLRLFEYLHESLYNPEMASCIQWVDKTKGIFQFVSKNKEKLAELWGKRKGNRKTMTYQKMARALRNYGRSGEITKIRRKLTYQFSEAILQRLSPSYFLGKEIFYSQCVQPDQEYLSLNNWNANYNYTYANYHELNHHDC
# In short: as §1
# ELF4 = ELF4 (Homo sapiens, UniProt Q99607 1-663); details: protein: recombinant; tags: N-terminal GST; dsDNA, one strand shown
# In short: as §1
# ELK4 = biological target: T3, ELK4 (Homo sapiens, UniProt P28324-2 1-405); details: protein: recombinant; tags: N-terminal GST; dsDNA, one strand shown
# T3 sequence: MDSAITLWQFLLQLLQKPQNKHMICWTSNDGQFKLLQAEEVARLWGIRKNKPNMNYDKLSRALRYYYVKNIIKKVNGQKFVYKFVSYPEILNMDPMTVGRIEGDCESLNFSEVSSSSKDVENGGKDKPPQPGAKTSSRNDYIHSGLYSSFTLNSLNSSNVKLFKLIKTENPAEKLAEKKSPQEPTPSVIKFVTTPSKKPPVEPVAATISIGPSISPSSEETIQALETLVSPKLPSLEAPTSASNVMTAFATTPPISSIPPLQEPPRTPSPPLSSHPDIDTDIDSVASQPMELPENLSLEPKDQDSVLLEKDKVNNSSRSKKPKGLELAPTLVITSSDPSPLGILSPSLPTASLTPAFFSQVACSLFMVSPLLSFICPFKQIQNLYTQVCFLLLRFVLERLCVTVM
# In short: as §1
# ETV2 = biological target: T4, ETV2 (Homo sapiens, UniProt O00321 1-342); details: protein: recombinant; tags: N-terminal GST; dsDNA, one strand shown
# T4 sequence: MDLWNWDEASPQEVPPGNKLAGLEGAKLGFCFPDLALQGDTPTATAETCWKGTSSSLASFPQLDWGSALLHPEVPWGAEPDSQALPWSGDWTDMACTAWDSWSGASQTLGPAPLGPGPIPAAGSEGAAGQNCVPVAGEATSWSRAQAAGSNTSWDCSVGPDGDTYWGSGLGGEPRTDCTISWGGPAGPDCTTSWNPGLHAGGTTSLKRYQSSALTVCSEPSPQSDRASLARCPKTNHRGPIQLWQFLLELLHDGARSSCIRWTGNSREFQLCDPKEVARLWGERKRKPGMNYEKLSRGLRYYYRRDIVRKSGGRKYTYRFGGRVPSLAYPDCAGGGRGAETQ
# In short: as §1
# ELF3 = biological target: T5, ELF3 (Homo sapiens, UniProt P78545 1-371); details: protein: recombinant; tags: N-terminal GST; dsDNA, one strand shown
# T5 sequence: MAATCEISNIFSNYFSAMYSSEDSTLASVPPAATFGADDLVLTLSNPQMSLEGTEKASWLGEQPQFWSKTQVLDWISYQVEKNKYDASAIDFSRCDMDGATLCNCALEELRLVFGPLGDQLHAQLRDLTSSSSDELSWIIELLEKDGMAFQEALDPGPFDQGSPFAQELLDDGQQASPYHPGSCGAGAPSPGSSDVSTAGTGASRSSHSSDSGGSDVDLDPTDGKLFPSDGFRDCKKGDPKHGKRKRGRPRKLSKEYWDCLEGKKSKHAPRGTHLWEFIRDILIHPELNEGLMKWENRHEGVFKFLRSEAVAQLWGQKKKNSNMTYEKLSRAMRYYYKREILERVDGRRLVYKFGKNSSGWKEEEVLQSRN
# In short: as §1
# CRX = CRX (Homo sapiens, UniProt O43186 1-299); details: protein: recombinant; tags: N-terminal GST; dsDNA, one strand shown
# In short: as §1
# ETV1 = ETV1 (Homo sapiens, UniProt P50549 1-477); details: protein: recombinant; tags: N-terminal GST; dsDNA, one strand shown
# In short: as §1
# ERF = biological target: T6, ERF (Homo sapiens, UniProt P50548 1-548); details: protein: recombinant; tags: N-terminal GST; dsDNA, one strand shown
# T6 sequence: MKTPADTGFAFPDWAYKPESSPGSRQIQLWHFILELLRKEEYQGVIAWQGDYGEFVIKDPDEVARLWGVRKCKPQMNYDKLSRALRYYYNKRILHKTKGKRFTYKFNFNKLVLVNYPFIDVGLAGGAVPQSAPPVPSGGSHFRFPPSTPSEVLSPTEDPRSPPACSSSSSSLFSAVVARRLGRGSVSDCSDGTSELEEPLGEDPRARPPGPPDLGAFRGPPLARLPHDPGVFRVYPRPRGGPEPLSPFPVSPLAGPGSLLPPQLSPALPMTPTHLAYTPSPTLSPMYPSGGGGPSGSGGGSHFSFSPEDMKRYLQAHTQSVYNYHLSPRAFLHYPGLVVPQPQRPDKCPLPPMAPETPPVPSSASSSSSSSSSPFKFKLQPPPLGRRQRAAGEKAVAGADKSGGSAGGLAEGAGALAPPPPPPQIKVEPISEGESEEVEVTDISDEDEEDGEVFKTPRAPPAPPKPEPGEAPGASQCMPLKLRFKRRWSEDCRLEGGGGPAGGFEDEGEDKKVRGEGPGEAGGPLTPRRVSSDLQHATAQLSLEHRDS
# In short: as §1
# ETV3L = biological target: T7, ETV3L (Homo sapiens, UniProt Q6ZN32 1-361); details: protein: recombinant; tags: N-terminal GST; dsDNA, one strand shown
# T7 sequence: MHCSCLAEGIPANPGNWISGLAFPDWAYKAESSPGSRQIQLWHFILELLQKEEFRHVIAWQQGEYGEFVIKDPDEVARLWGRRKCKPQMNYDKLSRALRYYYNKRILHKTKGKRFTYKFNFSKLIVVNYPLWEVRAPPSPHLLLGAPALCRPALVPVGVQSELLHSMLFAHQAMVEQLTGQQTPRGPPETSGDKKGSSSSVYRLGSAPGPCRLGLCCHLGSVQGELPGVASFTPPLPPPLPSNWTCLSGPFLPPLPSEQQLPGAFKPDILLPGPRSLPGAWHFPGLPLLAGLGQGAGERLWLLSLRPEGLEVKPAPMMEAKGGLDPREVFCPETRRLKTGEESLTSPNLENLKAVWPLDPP
# In short: as §1
# ETS2 = biological target: T8, ETS2 (Homo sapiens, UniProt P15036 1-469); details: protein: recombinant; tags: N-terminal GST; dsDNA, one strand shown
# T8 sequence: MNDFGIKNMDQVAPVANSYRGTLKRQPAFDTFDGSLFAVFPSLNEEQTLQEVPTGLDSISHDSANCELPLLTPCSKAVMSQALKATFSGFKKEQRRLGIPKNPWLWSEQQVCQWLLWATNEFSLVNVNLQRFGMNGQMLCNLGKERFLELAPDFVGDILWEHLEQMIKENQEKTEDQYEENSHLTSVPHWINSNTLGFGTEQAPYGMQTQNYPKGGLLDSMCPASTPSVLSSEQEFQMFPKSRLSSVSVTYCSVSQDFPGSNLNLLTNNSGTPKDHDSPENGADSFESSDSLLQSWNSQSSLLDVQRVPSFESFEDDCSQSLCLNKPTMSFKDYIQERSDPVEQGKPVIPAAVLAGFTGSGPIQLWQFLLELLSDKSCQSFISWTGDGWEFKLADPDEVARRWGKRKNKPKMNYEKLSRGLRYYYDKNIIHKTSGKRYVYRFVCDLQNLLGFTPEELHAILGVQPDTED
# In short: as §1
# SPDEF = biological target: T9, SPDEF (Homo sapiens, UniProt O95238 1-335); details: protein: recombinant; tags: N-terminal GST; dsDNA, one strand shown
# T9 sequence: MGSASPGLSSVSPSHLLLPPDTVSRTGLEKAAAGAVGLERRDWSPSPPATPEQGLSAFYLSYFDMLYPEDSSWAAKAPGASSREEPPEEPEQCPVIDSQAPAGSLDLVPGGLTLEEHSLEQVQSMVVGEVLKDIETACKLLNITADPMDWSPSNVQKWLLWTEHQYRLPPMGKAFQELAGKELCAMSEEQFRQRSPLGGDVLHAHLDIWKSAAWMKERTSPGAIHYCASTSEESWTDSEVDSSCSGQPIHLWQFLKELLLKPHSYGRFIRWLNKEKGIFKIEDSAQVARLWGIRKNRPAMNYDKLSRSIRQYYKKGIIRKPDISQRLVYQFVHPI
# In short: as §1
# ETV7 = biological target: T10, ETV7 (Homo sapiens, UniProt Q9Y603 1-341); details: protein: recombinant; tags: N-terminal GST; dsDNA, one strand shown
# T10 sequence: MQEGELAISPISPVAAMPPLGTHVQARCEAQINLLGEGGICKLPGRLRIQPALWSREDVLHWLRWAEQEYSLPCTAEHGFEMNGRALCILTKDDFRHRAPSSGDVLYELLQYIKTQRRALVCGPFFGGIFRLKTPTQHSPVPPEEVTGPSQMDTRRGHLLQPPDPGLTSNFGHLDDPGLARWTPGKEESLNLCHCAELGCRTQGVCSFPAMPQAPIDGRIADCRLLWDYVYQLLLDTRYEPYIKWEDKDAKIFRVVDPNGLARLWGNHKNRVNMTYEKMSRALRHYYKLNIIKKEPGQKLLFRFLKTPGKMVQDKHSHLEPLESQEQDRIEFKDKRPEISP
# In short: as §1
# ELF5 = biological target: T11, ELF5 (Homo sapiens, UniProt Q9UKW6-2 1-255); details: protein: recombinant; tags: N-terminal GST; dsDNA, one strand shown
# T11 sequence: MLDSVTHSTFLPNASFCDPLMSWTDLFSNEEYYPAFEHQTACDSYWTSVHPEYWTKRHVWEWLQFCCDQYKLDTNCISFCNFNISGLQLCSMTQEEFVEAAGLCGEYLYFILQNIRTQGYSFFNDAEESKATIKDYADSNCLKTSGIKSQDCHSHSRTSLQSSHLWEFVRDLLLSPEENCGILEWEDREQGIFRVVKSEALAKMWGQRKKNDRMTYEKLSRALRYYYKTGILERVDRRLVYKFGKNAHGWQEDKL
# In short: as §1
# ETV3 = biological target: T12, ETV3 (Homo sapiens, UniProt P41162-2 1-143); details: protein: recombinant; tags: N-terminal GST; dsDNA, one strand shown
# T12 sequence: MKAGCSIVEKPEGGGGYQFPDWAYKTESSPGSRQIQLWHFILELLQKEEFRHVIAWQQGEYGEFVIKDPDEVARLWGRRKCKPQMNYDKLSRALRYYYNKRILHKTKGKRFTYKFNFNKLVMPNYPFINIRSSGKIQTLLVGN
# In short: as §1
# ETV6 = ETV6 (Homo sapiens, UniProt P41212 1-452); details: protein: recombinant; tags: N-terminal GST; dsDNA, one strand shown
# In short: as §1
# Sequence of ETV6 (P41212 whole entry): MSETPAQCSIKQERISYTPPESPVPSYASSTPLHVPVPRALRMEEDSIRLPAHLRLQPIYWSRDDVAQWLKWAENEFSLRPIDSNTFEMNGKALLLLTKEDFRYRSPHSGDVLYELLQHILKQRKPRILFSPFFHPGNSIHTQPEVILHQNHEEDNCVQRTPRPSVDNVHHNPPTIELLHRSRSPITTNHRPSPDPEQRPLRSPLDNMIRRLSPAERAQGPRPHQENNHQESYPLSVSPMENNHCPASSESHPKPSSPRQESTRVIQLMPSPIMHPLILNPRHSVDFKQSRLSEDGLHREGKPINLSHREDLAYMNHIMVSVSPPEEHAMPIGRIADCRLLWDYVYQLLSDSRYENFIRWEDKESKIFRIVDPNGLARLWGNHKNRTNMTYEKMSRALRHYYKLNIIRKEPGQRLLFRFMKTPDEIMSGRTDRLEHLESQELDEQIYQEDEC
# Sequence of CRX (O43186 whole entry): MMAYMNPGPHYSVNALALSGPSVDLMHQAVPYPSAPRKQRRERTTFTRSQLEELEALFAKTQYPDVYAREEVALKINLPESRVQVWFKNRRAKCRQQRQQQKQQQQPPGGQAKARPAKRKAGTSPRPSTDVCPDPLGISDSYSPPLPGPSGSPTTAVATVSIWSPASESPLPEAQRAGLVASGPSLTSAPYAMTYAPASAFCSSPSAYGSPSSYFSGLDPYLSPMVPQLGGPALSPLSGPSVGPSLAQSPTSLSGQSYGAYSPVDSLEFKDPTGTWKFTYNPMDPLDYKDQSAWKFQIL
# Sequence of ETV1 (P50549 whole entry): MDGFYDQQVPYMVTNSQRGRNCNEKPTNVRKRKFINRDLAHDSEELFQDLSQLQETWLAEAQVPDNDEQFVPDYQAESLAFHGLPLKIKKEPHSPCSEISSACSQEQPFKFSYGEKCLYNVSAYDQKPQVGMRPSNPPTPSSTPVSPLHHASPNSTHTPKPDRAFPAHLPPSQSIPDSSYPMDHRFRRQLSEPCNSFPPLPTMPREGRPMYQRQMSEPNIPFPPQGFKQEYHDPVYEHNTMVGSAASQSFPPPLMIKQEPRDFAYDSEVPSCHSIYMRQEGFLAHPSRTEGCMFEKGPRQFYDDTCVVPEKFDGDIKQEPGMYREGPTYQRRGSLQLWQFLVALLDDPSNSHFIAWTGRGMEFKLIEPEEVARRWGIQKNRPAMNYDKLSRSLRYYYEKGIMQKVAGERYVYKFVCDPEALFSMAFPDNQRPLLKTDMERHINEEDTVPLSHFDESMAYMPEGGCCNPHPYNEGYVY
# Sequence of ELF4 (Q99607 whole entry): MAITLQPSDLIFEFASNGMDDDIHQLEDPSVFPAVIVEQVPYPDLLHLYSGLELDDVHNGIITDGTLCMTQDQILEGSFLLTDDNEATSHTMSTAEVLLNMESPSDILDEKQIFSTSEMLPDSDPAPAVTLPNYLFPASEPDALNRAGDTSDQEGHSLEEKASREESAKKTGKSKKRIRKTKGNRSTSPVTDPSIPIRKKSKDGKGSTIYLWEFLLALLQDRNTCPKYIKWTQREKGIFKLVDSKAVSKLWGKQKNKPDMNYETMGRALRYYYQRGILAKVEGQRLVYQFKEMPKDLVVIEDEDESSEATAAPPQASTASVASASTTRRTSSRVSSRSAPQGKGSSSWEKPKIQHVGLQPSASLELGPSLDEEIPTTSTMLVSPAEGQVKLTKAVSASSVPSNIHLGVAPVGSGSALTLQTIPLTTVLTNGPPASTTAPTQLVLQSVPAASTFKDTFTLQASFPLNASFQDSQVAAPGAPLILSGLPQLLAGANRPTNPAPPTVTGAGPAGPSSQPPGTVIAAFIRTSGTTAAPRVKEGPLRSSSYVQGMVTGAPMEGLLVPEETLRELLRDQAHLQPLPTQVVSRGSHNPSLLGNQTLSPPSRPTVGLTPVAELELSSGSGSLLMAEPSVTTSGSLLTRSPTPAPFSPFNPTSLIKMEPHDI
# Sequence of ETV5 (P41161 whole entry): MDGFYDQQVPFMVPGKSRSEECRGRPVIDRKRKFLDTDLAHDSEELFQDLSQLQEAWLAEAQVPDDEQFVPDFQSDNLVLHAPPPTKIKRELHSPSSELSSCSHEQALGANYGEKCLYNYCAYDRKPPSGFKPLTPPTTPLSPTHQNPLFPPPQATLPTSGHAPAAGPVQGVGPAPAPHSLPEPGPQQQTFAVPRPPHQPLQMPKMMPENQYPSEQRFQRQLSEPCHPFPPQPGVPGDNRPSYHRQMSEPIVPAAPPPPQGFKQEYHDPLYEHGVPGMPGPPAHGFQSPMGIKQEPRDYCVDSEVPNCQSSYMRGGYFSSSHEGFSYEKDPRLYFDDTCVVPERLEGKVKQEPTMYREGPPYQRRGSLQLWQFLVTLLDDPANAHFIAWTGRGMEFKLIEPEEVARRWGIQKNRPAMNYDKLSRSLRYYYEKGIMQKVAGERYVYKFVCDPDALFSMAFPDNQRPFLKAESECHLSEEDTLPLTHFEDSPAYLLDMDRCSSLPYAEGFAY
# Sequence of HSF1 (Q00613 whole entry): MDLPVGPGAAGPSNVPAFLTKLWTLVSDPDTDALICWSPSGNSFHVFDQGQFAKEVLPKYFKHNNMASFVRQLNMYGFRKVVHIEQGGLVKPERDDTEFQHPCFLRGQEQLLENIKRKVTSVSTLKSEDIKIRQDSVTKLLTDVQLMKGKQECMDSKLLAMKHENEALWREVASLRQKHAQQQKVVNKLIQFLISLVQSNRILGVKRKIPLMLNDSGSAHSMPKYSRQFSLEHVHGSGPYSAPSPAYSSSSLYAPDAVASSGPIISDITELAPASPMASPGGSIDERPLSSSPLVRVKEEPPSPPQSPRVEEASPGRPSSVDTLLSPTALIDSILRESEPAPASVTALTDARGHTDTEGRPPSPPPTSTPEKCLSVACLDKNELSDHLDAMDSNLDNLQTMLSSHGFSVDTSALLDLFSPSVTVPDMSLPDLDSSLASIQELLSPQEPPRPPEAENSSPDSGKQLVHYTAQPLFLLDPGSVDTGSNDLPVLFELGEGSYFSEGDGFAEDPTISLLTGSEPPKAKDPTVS
sequence,measurement,setting,value
CCCTCT,binding signal,FEV,"1.35 fold enrichment (6-mer frequency, TF over GST control)"
same,binding signal,ETV5,"1.33 fold enrichment (6-mer frequency, TF over GST control)"
same,binding signal,HSF1,"1.29 fold enrichment (6-mer frequency, TF over GST control)"
same,binding signal,SPIC,"1.14 fold enrichment (6-mer frequency, TF over GST control)"
same,binding signal,ELF4,"1.46 fold enrichment (6-mer frequency, TF over GST control)"
same,binding signal,ELK4,"1.6 fold enrichment (6-mer frequency, TF over GST control)"
same,binding signal,ETV2,"1.32 fold enrichment (6-mer frequency, TF over GST control)"
same,binding signal,ELF3,"1.34 fold enrichment (6-mer frequency, TF over GST control)"
same,binding signal,CRX,"1.36 fold enrichment (6-mer frequency, TF over GST control)"
same,binding signal,ETV1,"1.25 fold enrichment (6-mer frequency, TF over GST control)"
same,binding signal,ERF,"1.41 fold enrichment (6-mer frequency, TF over GST control)"
same,binding signal,ETV3L,"1.3 fold enrichment (6-mer frequency, TF over GST control)"
same,binding signal,ETS2,"1.36 fold enrichment (6-mer frequency, TF over GST control)"
same,binding signal,SPDEF,"1.17 fold enrichment (6-mer frequency, TF over GST control)"
same,binding signal,ETV7,"1.27 fold enrichment (6-mer frequency, TF over GST control)"
same,binding signal,ELF5,"1.29 fold enrichment (6-mer frequency, TF over GST control)"
same,binding signal,ETV3,"1.4 fold enrichment (6-mer frequency, TF over GST control)"
same,binding signal,ETV6,"1.31 fold enrichment (6-mer frequency, TF over GST control)"
